Data as given in PubChem BioAssay (NCI).
The panel holds about 83,000 compounds, 20% with a hit somewhere; the sample as a whole holds those more often.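 Single-concentration screen, 48 h exposure, 96-well plates. Endpoint: percent growth. Below 10 = active.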 Active and inactive are the calls of the source.

Key:
Test in all cases: NCI-60 one-dose screen, 48 h (100 = growth as untreated, 0 = no growth, -100 = all killed)
Conditions in all cases: 10 µM unless noted
SK-MEL-2 melanoma = test system: SK-MEL-2 melanoma
EKVX NSCLC = test system: EKVX NSCLC
SN12C renal = test system: SN12C renal
UO-31 renal = test system: UO-31 renal
TK-10 renal = test system: TK-10 renal
ACHN renal = test system: ACHN renal
CAKI-1 renal = test system: CAKI-1 renal
A498 renal = test system: A498 renal
CCRF-CEM leukemia = test system: CCRF-CEM leukemia
MOLT-4 leukemia = test system: MOLT-4 leukemia
SR leukemia = test system: SR leukemia
RPMI-8226 leukemia = test system: RPMI-8226 leukemia
OVCAR-8 ovarian = test system: OVCAR-8 ovarian
OVCAR-5 ovarian = test system: OVCAR-5 ovarian
OVCAR-4 ovarian = test system: OVCAR-4 ovarian
SK-OV-3 ovarian = test system: SK-OV-3 ovarian
OVCAR-3 ovarian = test system: OVCAR-3 ovarian
NCI/ADR-RES ovarian = test system: NCI/ADR-RES ovarian
IGROV1 ovarian = test system: IGROV1 ovarian
HS 578T breast = test system: HS 578T breast

Measured: growth

O=C(/C=C\c1ccco1)/C=C/c1ccco1
active: CCRF-CEM leukemia 8.75%
inactive: SK-MEL-2 melanoma 109% | EKVX NSCLC 99.5% | SN12C renal 97.7% | UO-31 renal 76.3% | TK-10 renal 108% | ACHN renal 110% | CAKI-1 renal 107% | A498 renal 97.5% | MOLT-4 leukemia 112% | SR leukemia 103% | RPMI-8226 leukemia 99.1% | OVCAR-8 ovarian 99.8% | OVCAR-5 ovarian 95.1% | OVCAR-4 ovarian 105% | SK-OV-3 ovarian 104% | OVCAR-3 ovarian 134% | NCI/ADR-RES ovarian 105%

CSCCC(NC(=O)c1ccccc1)C(=O)N/N=C1\S/C(=C/c2ccc(Cl)cc2)C(=O)N1C (stereo not given)
active: CCRF-CEM leukemia 4.24%
inactive: SK-MEL-2 melanoma 97.4% | EKVX NSCLC 92.7% | SN12C renal 97.3% | UO-31 renal 90.6% | TK-10 renal 105% | ACHN renal 76.5% | CAKI-1 renal 117% | A498 renal 103% | MOLT-4 leukemia 66.8% | SR leukemia 38.2% | RPMI-8226 leukemia 49.9% | OVCAR-8 ovarian 71.1% | OVCAR-5 ovarian 94.5% | OVCAR-4 ovarian 88.8% | SK-OV-3 ovarian 84.5% | IGROV1 ovarian 95.7% | OVCAR-3 ovarian 108% | NCI/ADR-RES ovarian 96.7%

O=C(CN1CCN(c2cc3c(cc2F)c(=O)c(C(=O)O)cn3C2CC2)CC1)N/N=C/c1ccncc1
inactive: SK-MEL-2 melanoma 105% | EKVX NSCLC 98.3% | SN12C renal 106% | UO-31 renal 90.6% | TK-10 renal 91.6% | ACHN renal 99.6% | CAKI-1 renal 93.8% | A498 renal 96.4% | CCRF-CEM leukemia 94% | MOLT-4 leukemia 101% | SR leukemia 107% | RPMI-8226 leukemia 93.2% | OVCAR-8 ovarian 97.5% | OVCAR-5 ovarian 98.2% | OVCAR-4 ovarian 98.9% | SK-OV-3 ovarian 102% | IGROV1 ovarian 108% | OVCAR-3 ovarian 96.9% | NCI/ADR-RES ovarian 107%

COc1ccc(NC(=O)c2cccc(C3CCc4c(cc(OC)c(OC)c4OC)O3)c2)cc1 (stereo not given)
inactive: EKVX NSCLC 47% | SN12C renal 31.4% | UO-31 renal 28.8% | TK-10 renal 43.7% | ACHN renal 41.1% | CAKI-1 renal 44.6% | OVCAR-8 ovarian 35.1% | OVCAR-5 ovarian 64.8% | OVCAR-4 ovarian 53.1% | SK-OV-3 ovarian 26.8% | HS 578T breast 22%
active: SK-MEL-2 melanoma 9.28% | A498 renal -8.67% | CCRF-CEM leukemia -1.05% | MOLT-4 leukemia 9.23% | SR leukemia 5.23% | RPMI-8226 leukemia -24.2% | OVCAR-3 ovarian 6.25% | NCI/ADR-RES ovarian 8.7%

O=C1NC(=Nc2ccc(O)cc2)S/C1=C\c1cccs1
inactive: SK-MEL-2 melanoma 97.9% | EKVX NSCLC 38.8% | SN12C renal 46.1% | UO-31 renal 52.5% | TK-10 renal 69.3% | ACHN renal 30.3% | CAKI-1 renal 40.9% | A498 renal 15.9% | CCRF-CEM leukemia 11.9% | MOLT-4 leukemia 23.1% | SR leukemia 11.6% | OVCAR-8 ovarian 48.5% | OVCAR-5 ovarian 84.5% | OVCAR-4 ovarian 48.8% | SK-OV-3 ovarian 62.6% | HS 578T breast 32.6% | NCI/ADR-RES ovarian 32.1%
active: RPMI-8226 leukemia 2.94% | OVCAR-3 ovarian 8.01%

Cc1ccc(C)c2c1C(O)(C#Cc1ccccc1)c1ccccc1C2(O)C#Cc1ccccc1 (stereo not given)
inactive: SK-MEL-2 melanoma 15.9% | EKVX NSCLC 38.5% | SN12C renal 71.5% | UO-31 renal 19.6% | TK-10 renal 58.8% | ACHN renal 49.7% | CAKI-1 renal 71.9% | A498 renal 69.2% | CCRF-CEM leukemia 27.5% | MOLT-4 leukemia 19.5% | SR leukemia 123% | RPMI-8226 leukemia 18.9% | OVCAR-8 ovarian 59.3% | OVCAR-5 ovarian 81.3% | OVCAR-4 ovarian 47.7% | SK-OV-3 ovarian 75% | OVCAR-3 ovarian 63.3% | NCI/ADR-RES ovarian 71.1%

Cn1c(=O)c2c(c3ccccc31)OC(N)=C(C#N)C21C(=O)c2ccccc2C1=O
inactive: SK-MEL-2 melanoma 107% | EKVX NSCLC 86% | SN12C renal 90.1% | UO-31 renal 61.4% | TK-10 renal 127% | ACHN renal 97% | CAKI-1 renal 84.2% | A498 renal 82.8% | CCRF-CEM leukemia 103% | MOLT-4 leukemia 112% | SR leukemia 105% | RPMI-8226 leukemia 94.8% | OVCAR-8 ovarian 97.5% | OVCAR-5 ovarian 98% | OVCAR-4 ovarian 92.4% | SK-OV-3 ovarian 90.8% | OVCAR-3 ovarian 98.7% | HS 578T breast 81.5% | NCI/ADR-RES ovarian 103%

COc1ccc2c(c1)c(-c1nonc1-c1c[nH]c3ccc(Br)cc13)cn2C
inactive: SK-MEL-2 melanoma 46.9% | EKVX NSCLC 31.6% | SN12C renal 59.3% | UO-31 renal 40.8% | TK-10 renal 58.2% | ACHN renal 43.7% | CAKI-1 renal 34.3% | A498 renal 27.4% | CCRF-CEM leukemia 33.5% | MOLT-4 leukemia 17.6% | SR leukemia 14.6% | RPMI-8226 leukemia 45.5% | OVCAR-8 ovarian 48.2% | OVCAR-5 ovarian 55.3% | OVCAR-4 ovarian 55.1% | SK-OV-3 ovarian 58.4% | OVCAR-3 ovarian 41.1% | HS 578T breast 59.1% | NCI/ADR-RES ovarian 34.9%

CCOC(=O)c1c(NC(=O)c2ccc(C(C)(C)C)cc2)sc2cc(O)ccc12
inactive: SK-MEL-2 melanoma 112% | EKVX NSCLC 94.9% | SN12C renal 99.6% | UO-31 renal 70.4% | TK-10 renal 129% | ACHN renal 97.5% | CAKI-1 renal 85.9% | A498 renal 88.8% | CCRF-CEM leukemia 80.1% | MOLT-4 leukemia 82.3% | SR leukemia 87.9% | RPMI-8226 leukemia 104% | OVCAR-8 ovarian 92.7% | OVCAR-5 ovarian 104% | OVCAR-4 ovarian 104% | SK-OV-3 ovarian 109% | OVCAR-3 ovarian 110% | NCI/ADR-RES ovarian 89.2%

O=C(CSc1nnc2sc(Nc3cccc(Cl)c3)nn12)c1ccc(F)cc1
inactive: SK-MEL-2 melanoma 102% | EKVX NSCLC 94.8% | SN12C renal 98.9% | UO-31 renal 78.8% | TK-10 renal 114% | ACHN renal 96% | CAKI-1 renal 71.3% | A498 renal 103% | CCRF-CEM leukemia 91.1% | MOLT-4 leukemia 71.3% | SR leukemia 90.9% | RPMI-8226 leukemia 94.9% | OVCAR-8 ovarian 102% | OVCAR-5 ovarian 95.1% | OVCAR-4 ovarian 101% | SK-OV-3 ovarian 82.1% | OVCAR-3 ovarian 106% | NCI/ADR-RES ovarian 96.4%

CN1CCN(Cc2ccc(NC(=O)c3cncc(C#Cc4cncc5[nH]ncc45)c3)cc2C(F)(F)F)CC1
inactive: EKVX NSCLC 26.3% | TK-10 renal 12.5% | OVCAR-8 ovarian 18.2% | OVCAR-4 ovarian 10.2% | OVCAR-3 ovarian 15.8% | NCI/ADR-RES ovarian 57.4%
active: SK-MEL-2 melanoma -52.4% | SN12C renal 8.48% | UO-31 renal -25% | ACHN renal -0.725% | CAKI-1 renal -52% | A498 renal -49.5% | CCRF-CEM leukemia 7.31% | MOLT-4 leukemia 3.77% | SR leukemia -4.67% | RPMI-8226 leukemia 1.42% | OVCAR-5 ovarian 4.44% | SK-OV-3 ovarian 8.47% | HS 578T breast -35.5%

Cc1ncc(C(=O)Nc2ccc(CN3CCN(C)CC3)c(C(F)(F)F)c2)cc1C#Cc1cnc(N)c2ccncc12
active: SK-MEL-2 melanoma -55.8% | EKVX NSCLC -18.9% | SN12C renal -26.8% | UO-31 renal -42.2% | TK-10 renal -59% | ACHN renal -64.3% | CAKI-1 renal -56.8% | A498 renal -90.2% | CCRF-CEM leukemia -23.3% | MOLT-4 leukemia -42.5% | SR leukemia -41% | RPMI-8226 leukemia -43.7% | OVCAR-8 ovarian -35.5% | OVCAR-5 ovarian -13.6% | OVCAR-4 ovarian -16.9% | SK-OV-3 ovarian -34.7% | OVCAR-3 ovarian -43.6% | HS 578T breast -19% | NCI/ADR-RES ovarian -25.1%

COc1cccc(Nc2ccnc3[nH]c4ccc([N+](=O)[O-])cc4c23)c1
inactive: SK-MEL-2 melanoma 40.2% | EKVX NSCLC 31.6% | SN12C renal 65.2% | UO-31 renal 44.4% | TK-10 renal 66.6% | ACHN renal 45.2% | CAKI-1 renal 28.8% | A498 renal 43.5% | CCRF-CEM leukemia 42% | MOLT-4 leukemia 48.7% | SR leukemia 31.5% | RPMI-8226 leukemia 65.2% | OVCAR-8 ovarian 32.2% | OVCAR-5 ovarian 110% | SK-OV-3 ovarian 47.5% | IGROV1 ovarian 33.1% | OVCAR-3 ovarian 46.9% | HS 578T breast 27.8% | NCI/ADR-RES ovarian 44.4%

Clc1nccc2c(-c3csc(-c4c[nH]c5ccccc45)n3)c[nH]c12
inactive: SK-MEL-2 melanoma 79.5% | EKVX NSCLC 63.2% | SN12C renal 59.2% | UO-31 renal 25.9% | TK-10 renal 55.8% | ACHN renal 24.4% | CAKI-1 renal 52.3% | A498 renal 32.7% | CCRF-CEM leukemia 31.1% | MOLT-4 leukemia 40.5% | SR leukemia 11.3% | RPMI-8226 leukemia 51.4% | OVCAR-8 ovarian 56.5% | OVCAR-5 ovarian 107% | OVCAR-4 ovarian 68.9% | SK-OV-3 ovarian 58.8% | OVCAR-3 ovarian 68.6% | HS 578T breast 45.2% | NCI/ADR-RES ovarian 53.1%

COc1cc2c3c(c1O)-c1ccccc1[C@@H]1OC(=O)N(CC2)[C@H]31
inactive: SK-MEL-2 melanoma 97.6% | EKVX NSCLC 104% | SN12C renal 101% | UO-31 renal 88.5% | TK-10 renal 104% | ACHN renal 106% | CAKI-1 renal 95.4% | A498 renal 92.9% | CCRF-CEM leukemia 74.1% | MOLT-4 leukemia 96.8% | SR leukemia 98.2% | RPMI-8226 leukemia 99.2% | OVCAR-8 ovarian 97.8% | OVCAR-5 ovarian 116% | OVCAR-4 ovarian 105% | SK-OV-3 ovarian 106% | OVCAR-3 ovarian 115% | HS 578T breast 102% | NCI/ADR-RES ovarian 104%

Cc1ccc2[nH]c(-c3ccc(S(C)(=O)=O)cc3)c(/C=N/N=C(N)N)c2c1
inactive: SK-MEL-2 melanoma 43.2% | EKVX NSCLC 90.2% | SN12C renal 56.9% | UO-31 renal 60% | TK-10 renal 90.9% | ACHN renal 63% | CAKI-1 renal 52.3% | A498 renal 38.2% | CCRF-CEM leukemia 37.2% | MOLT-4 leukemia 41.6% | SR leukemia 24.4% | RPMI-8226 leukemia 39.2% | OVCAR-8 ovarian 58.4% | OVCAR-5 ovarian 101% | OVCAR-4 ovarian 90.7% | SK-OV-3 ovarian 57.7% | OVCAR-3 ovarian 27.6% | HS 578T breast 50.5% | NCI/ADR-RES ovarian 49.4%
